Results: PubChem BioAssay AID2289 (National Center for Advancing Translational Sciences (NCATS), 2010)
Out of some 340,000 compounds screened, about 3,300 (0.97%) were called active. Inconclusive results (about 9%) are left out. The call rests on the fitted dose curve; in most records, active means well fitted inhibition curve with a large enough effect; inconclusive means small, poorly fitted or top-dose-only effect, or effect the other way; inactive means flat fitted curve, though single readings scatter. This is one part of the list.

Assay: qHTS Assay for Modulators of miRNAs and/or Inhibitors of miR-21; further: nearly all actives have a fitted effect of over 55% in size
Conditions: HeLa miR-21-FLuc reporter, luciferase luminescence, 48 h; actives lower the signal
Outline: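 Compounds were titrated across several concentrations (up to approximately 40 uM) and incubated 48 hours with HeLa miR-21-FLuc reporter cells (miR-21 target sequence downstream of FLuc, endogenous miR-21). Readout was firefly luciferase luminescence after lytic detection reagent.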
Potency means the concentration at half of the fitted maximal effect.

Potency, active:
Cc1ccc(N=C2NC(=O)/C(=C\c3cccs3)S2)cc1C 10.4 µM, O=C(N/N=C/c1ccccc1[N+](=O)[O-])c1cccs1 2.93 µM, COc1ccc(CNc2nc3nc(C)c(Cl)c(C)n3n2)cc1 16.5 µM, Cc1ccc2oc(-c3ccc(C)c(NC(=O)/C=C/c4ccc(Cl)cc4)c3)nc2c1 3.69 µM, Brc1ccc(/C=N/Nc2nc3ccccc3o2)cc1 1.04 µM, O=C(NC1CCCC1)c1cc(-c2ccc(F)cc2)on1 1.85 µM, C(=C\c1ccco1)/c1ccc2ccccc2n1 0.656 µM, CC1CCc2c(sc(/N=C/N(C)C)c2C#N)C1 (stereo not drawn) 7.36 µM, Cc1ccc(CNC(=O)c2ccc(NC(=O)c3nsc4ccccc34)cc2)cc1 1.65 µM, CCN(/C=N/c1sc2c(c1C#N)CCCCC2)CC 3.69 µM, COc1cc2c(cc1NC(=O)c1ccc3c(c1)OCO3)oc1ccccc12 7.36 µM, Cc1ccc(OC(=O)c2cccc(S(=O)(=O)N3CCCC3)c2)c(-n2nc3ccccc3n2)c1 2.61 µM, CCN1CCN(c2ccc(NC(=O)c3ccco3)cc2Cl)CC1 8.26 µM, CCC(=O)Nc1ccc2c(c1)ncn2-c1ccccc1 7.36 µM, COC(=O)c1ccc(N2OC3(C)C=CC2CC3)cc1 (stereo not drawn) 13.1 µM, CSc1ccc(/C=N/Nc2cccc(C(=O)O)c2)cc1 0.147 µM, Cc1ccccc1C(=O)OCc1cc(=O)n2nc(C(C)C)sc2n1 2.33 µM, Clc1ccc2nc(CSCc3ccccc3)cn2c1 2.93 µM, COc1c2c(cc3oc(=O)ccc13)OC(C)(C)C=C2 18.5 µM, COc1ccc(Cl)c2c1[nH]c1nc(SCc3ccccn3)nnc12 1.65 µM, O=C(N/N=C/c1cccc(F)c1)NC1CCCCC1 16.5 µM, COc1ccccc1-c1cnn2c(N3CCOCC3)cc(C)nc12 14.7 µM, COc1cc(CCC(C)=O)ccc1OC(=O)c1c(F)cccc1Cl 2.93 µM, O=C(Cn1cnc2ccccc2c1=O)c1ccc(Br)cc1 5.21 µM, O=C(c1cccc(C(F)(F)F)c1)C1CCCN(C(=O)CN2CCCC2=O)C1 (stereo not drawn) 3.29 µM, Cc1ccsc1C(=O)OCC(=O)NCCC1=CCCCC1 18.5 µM, O=C(NC1CCCC1)c1cc(-c2ccc(Cl)cc2)on1 1.65 µM, COc1ccc2cnn(-c3ccc(C)cc3)c(=O)c2c1OC 6.56 µM, CC(C)c1ccc(N(C(=O)c2ccco2)C(C(=O)NC2CCCC2)c2ccncc2)cc1 (stereo not drawn) 6.56 µM, OCc1cc(Br)ccc1OCc1nc2ccccc2s1 1.65 µM, NC(=O)c1ccccc1OCc1nc2ccccc2s1 1.47 µM, Cc1cc(OCc2nc3ccccc3s2)ccc1N 1.17 µM, O=C(O)c1ccccc1OCc1nc2ccccc2s1 3.29 µM, Cc1ccc2c(c1)COc1c3ccc(C(=O)NCCO)cc3nn1-2 5.21 µM, O=C(NCCO)c1ccc2c3n(nc2c1)-c1ccc(Cl)cc1CO3 9.27 µM, CC(C)[C@@H](CO)NC(=O)c1ccc2c3n(nc2c1)-c1ccc(Cl)cc1CO3 1.85 µM, O=C(Nc1sc2c(c1C(=O)NCc1ccco1)CCCC2)c1cc(=O)c2ccccc2o1 5.85 µM, Cc1cc(CN(C)C(=O)c2cc(COc3ccc(F)cc3Cl)on2)n[nH]1 10.4 µM, Cc1nnc(CN(C)C(=O)c2cc(COc3ccc(F)cc3Cl)on2)o1 13.1 µM, COc1ccc(OCc2cc(C(=O)N(C)Cc3nnc(C)o3)no2)c(Cl)c1 14.7 µM, N#CCCN1CCN(C(=S)c2ccc(-c3cccc(Cl)c3)o2)CC1 13.1 µM, S=C(c1ccc(-c2ccc(Cl)c(Cl)c2)o1)N1CCOCC1 1.47 µM, O=[N+]([O-])c1cccc(-c2ccc(C(=S)N3CCOCC3)o2)c1 1.04 µM, S=C(c1ccc(-c2cccc(Cl)c2)o1)N1CCCCC1 1.31 µM, S=C(c1ccc(-c2cccc(Cl)c2)o1)N1CCOCC1 3.69 µM, COCCN=C1NN=C(c2ccc(C)c([N+](=O)[O-])c2)CS1 4.14 µM, C=CCSc1nncn1/N=C/c1ccc(OC)cc1 2.61 µM, C=C(C)CSc1nncn1/N=C/c1ccc(OC)cc1 11.7 µM, O=[N+]([O-])c1ccc2nc(-c3ccncc3)[nH]c2c1 18.5 µM, Cn1cccc1-c1nc2ccc([N+](=O)[O-])cc2[nH]1 2.07 µM, Fc1cc2nc(-c3ccncc3)[nH]c2cc1F 16.5 µM, Cc1ccc(CNC(=O)c2ccc3c(c2)nc2n3CCCC2)cc1 18.5 µM, CC1CCn2c(nc3cc(C(=O)NCc4ccccc4)ccc32)C1 (stereo not drawn) 7.36 µM, COc1cc(OC)cc(C(=O)Nc2ccc3nc4n(c(=O)c3c2)CCCCC4)c1 2.33 µM, COc1ccc(-c2cc3nc4n(c(=O)c3s2)CCCCC4)cc1 0.369 µM, CCOc1ccc(CNC(=O)c2ccc3c(c2)nc2n3CCCCC2)cc1 2.07 µM, COc1ccc(CNC(=O)c2ccc3c(c2)nc2n3CCCCC2)cc1 4.65 µM, COc1ccc(N=C2C(=Nc3ccc(OC)cc3)N(c3ccccc3)C(=S)N2C(=O)c2ccc(Cl)cc2)cc1 5.21 µM, COc1ccc(-c2csc(NC(=O)COC(=O)c3ccco3)n2)cc1 3.69 µM, CCc1ccc(-c2csc(NC(=O)COC(=O)CCc3nc4ccccc4s3)n2)cc1 2.07 µM, CCc1ccc(-c2csc(NC(=O)Oc3ccccc3)n2)cc1 3.69 µM, Cc1nc(N)sc1N=Nc1ccc(Br)cc1 0.736 µM, Cc1nc(N)sc1N=Nc1ccc(F)cc1 4.65 µM, Cc1nc(N)sc1N=Nc1ccccc1C(F)(F)F 5.21 µM, CCCCN(c1ccccc1)c1ncnc2c1cnn2-c1ccc(Cl)cc1 5.85 µM, COCCN(CCOC)c1ncnc2c1cnn2-c1ccc(Cl)cc1 7.36 µM, Cc1cccc(-n2ncc3c(N(CCO)CCO)ncnc32)c1 5.21 µM, CCN(c1ccccc1)c1ncnc2c1cnn2-c1ccccc1 7.36 µM, Cc1ccc2c(c1)c1cccc3c1n2CCN3CCC(N)=O 6.56 µM, CC(=O)N1CCn2c3ccc(C)cc3c3cccc1c32 14.7 µM, Clc1ccc(OCc2nc(-c3ccncc3)no2)c(Br)c1 1.65 µM, CC(Oc1ccc(Cl)cc1Cl)c1nc(-c2ccccn2)no1 (stereo not drawn) 6.56 µM, CC(C)(C)c1ccc(OCc2nc(-c3ccccn3)no2)c(Br)c1 1.65 µM, Clc1cc(Cl)c(OCc2nc(-c3ccccn3)no2)cc1Cl 0.736 µM, Nc1cnc(Nc2ccc(Br)cc2)nc1N 11.7 µM, Cc1ccc2c(c1)-c1nc3ccccc3cc1C2=NC1CCCCC1 0.656 µM, CC(C)CCn1cnc2c(sc3nc4c(cc32)CSC(C)(C)C4)c1=O 0.293 µM, CCCCn1cnc2c(sc3nc4c(cc32)CSC(C)(C)C4)c1=O 0.585 µM, COc1cccc(NC(=O)COc2ccc(C)cc2)c1 7.36 µM, O=C(COc1ccccc1)Nc1ccc(Cl)cc1Cl 5.85 µM, NC(=O)c1ccccc1NC(=O)COc1ccc(Cl)cc1 4.65 µM, COc1ccc(C(=O)COc2ccccc2C#N)cc1 4.65 µM, COC(=O)c1ccc(OCC(=O)c2cccc(OC)c2)cc1 10.4 µM, Cc1ccc(OCC(=O)Nc2ccccc2C(N)=O)cc1 1.17 µM, Cc1sc2c(c1C)C(=O)NC(c1ccccc1F)N2 (stereo not drawn) 7.36 µM, COc1ccc(OCCOc2ccc(C)nc2[N+](=O)[O-])cc1 13.1 µM, Cc1ccc(OCCOc2cccc(Br)c2)c([N+](=O)[O-])n1 6.56 µM, COc1ccc(OCCOc2ccccc2[N+](=O)[O-])cc1 6.56 µM, Cc1ccc(OCCOc2ccc(Br)cc2)c([N+](=O)[O-])n1 5.85 µM, O=C(O)c1cccc(-c2nnn(Cc3ccccc3)n2)c1 2.33 µM, O=C(O)c1cccc(-c2nnn(Cc3ccccc3Cl)n2)c1 0.414 µM, COc1ccc(CNC(=O)c2ccc(C(C)(C)C)cc2)cc1 5.85 µM, CC(C)(C)c1ccc(C(=O)NCCC(=O)N2CCCC2)cc1 2.33 µM, CC(C)(C)c1ccc(C(=O)NCc2ccccc2)cc1 14.7 µM, CCCc1nn(C)c(C(=O)Nc2ccccc2)c1Cl 1.85 µM, CCCc1nn(C)c(C(=O)Nc2cccc(C)c2)c1Cl 5.21 µM, CCCc1nn(C)c(C(=O)Nc2cccc(Cl)c2)c1Cl 7.36 µM, CCCc1nn(C)c(C(=O)Nc2ccc3ccccc3c2)c1Cl 7.36 µM, CCC1CN(C(=O)Nc2cccc3c2CCCC3)c2cc(C)ccc2O1 (stereo not drawn) 7.36 µM, COc1ccc(/C=C/c2nc3ccccc3n2Cc2ccc(OC)c(OC)c2)cc1 1.47 µM, C/C(=N\NC(=O)OC(C)(C)C)c1ccccc1Br 14.7 µM, CCOC(=O)c1cnn2c(C)cc(-c3ccc(F)cc3)nc12 4.14 µM, O=C(O)c1ccc(S(=O)(=O)c2ccc3c(c2)C(=O)N(NC(=O)c2ccccc2)C3=O)cc1 4.14 µM
